According to the supplement of paper PMC7156485:
“And” between values parts separate entries of the source, which are not always exact repeats. Equal values may be shown once. ± gives the standard deviation of the averaged measurements.

What was measured:
Details in all cases: concentration: 10 µM; 24 h
HCC1569 [1] = test: cell number relative to DMSO (% of DMSO); higher = more cells (less growth inhibition / toxicity)
In short: (§1)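 H1.0 nuclear intensity or cell number is expressed as percent of the plate control, with the median of replicates taken. HCC1569 and TDF cells were treated with compounds at 10 µM for 24 h at 37 °C, in triplicate, then fixed and immunostained for H1.0 with DAPI as a nuclear stain. HCC1569 values were smoothed to correct for positional effects.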

TDF [2] = test: as above
In short: as §1

TDF [3] = test: H1.0 immunofluorescence intensity relative to DMSO (% of DMSO); higher = stronger H1.0 induction, active = 120 or more
In short: as §1

HCC1569 [4] = test: H1.0 immunofluorescence intensity relative to DMSO (% of DMSO); higher = stronger H1.0 induction, active = 140 or more
In short: as §1
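Throughout, for H1.0 immunofluorescence intensity relative to DMSO: TDF is a line of transformed human dermal fibroblasts of mesenchymal origin.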
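Throughout, for cell number relative to DMSO: TDF denotes transformed human dermal fibroblasts of mesenchymal origin.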

| SMILES | cell number (HCC1569 [1]) | cell number (TDF [2]) | H1.0 immunofluorescence intensity (TDF [3]) | H1.0 immunofluorescence intensity (HCC1569 [4]) |
| --- | --- | --- | --- | --- |
| NCCCCCC(=O)O [6-Aminohexanoic acid] | 101 | 116 | 106 (inactive) | 102 (inactive) |
| CCCOc1ccccc1-c1nc2[nH][nH]nc-2c(=O)n1 [Zaprinast] | 100.3 ± 0.47 | 113 ± 8.6 | 99.1 (inactive) | 104 (inactive) |
| CCCOC(=O)c1cc(O)c(O)c(O)c1 [N-Propyl gallate] | 89 | 91 | 100 (inactive) | 107 (inactive) |
| CN(C)CCCN1c2ccccc2CCc2ccc(Cl)cc21.Cl [Clomipramine hydrochloride] | 89.6 | 102 | 107 (inactive) | 122 (inactive) |
| O=c1[nH]nc(Sc2ncc([N+](=O)[O-])s2)n1-c1ccc2c(c1)OCCO2 | 58.3 and 32.2 | 90.9 and 81.2 | 103 (inactive) and 102 (inactive) | 137 (inactive) and 134 (inactive) |
| Cc1cnc(NC(=O)C2=C([O-])c3ccccc3S(=O)(=O)N2C)s1.[Na+] [Meloxicam sodium] | 102 | 115 | 91.1 (inactive) | 97.1 (inactive) |
| CCCCCCCCCCCC=CC(C)(C)C=CCCCC(=O)O [7,7-Dimethyl-(5Z,8Z)-eicosadienoic acid] | 102 | 101 | 91.9 (inactive) | 92.2 (inactive) |
| OCCN(CCO)c1nc(N2CCCCC2)c2nc(N(CCO)CCO)nc(N3CCCCC3)c2n1 [Dipyridamole] | 94.2 ± 1.5 | 104 ± 7.8 | 85.7 (inactive) | 98.9 (inactive) |
| CC1CCC2C(C)(CO)C(O)CCC2(C)C12CCC(CO)(CCO)O2 (configuration not stated) [Lagochiline] | 98.2 | 99.8 | 97 (inactive) | 100 (inactive) |
| CCCCCC(O)C=CC=O (racemic) | 99.2 | 109 | 93.8 (inactive) | 106 (inactive) |
| NC(=O)c1ccc(-c2nc(-c3ccc4c(c3)OCCO4)c(-c3ccccn3)[nH]2)cc1 [Casein Kinase I Inhibitor, D4476] | 92.2 | 97 | 95.4 (inactive) | 127 (inactive) |
| NS(=O)(=O)c1cc2c(cc1Cl)NC(C(Cl)Cl)NS2(=O)=O (configuration not stated) [Trichloromethiazide] | 106 | 105 | 93.9 (inactive) | 110 (inactive) |
| Nc1ncnc2c1nc(Br)n2C1OC2COP(=O)([O-])OC2C1O.[Na+] (configuration not stated) [8-Bromo-cAMP sodium] | 104 | 110 | 95.5 (inactive) | 90.3 (inactive) |
| NC(CS(=O)O)C(=O)O [L-Cysteinesulfinic Acid] | 102 | 113 | 96.7 (inactive) | 92.3 (inactive) |
| CC1OC(OC2C(O)CC(OC3C(O)CC(OC4CCC5(C)C(CCC6C5CCC5(C)C(C7=CC(=O)OC7)CCC65O)C4)OC3C)OC2C)CC(O)C1O (configuration not stated) [Digitoxin] | 58.4 | 48.4 | 127 (active) | 121 (inactive) |
| CC(C)C(CO)Nc1nc(Nc2cccc(Cl)c2)c2ncn(C(C)C)c2n1 (configuration not stated) | 65.5 | 60.6 | 120 (inactive) | 174 (active) |
| C#CCCCCCCCCCCCCCCCC(=O)O [17-Octadecynoic acid] | 102 | 99.7 | 92.5 (inactive) | 99.4 (inactive) |
| N#CC(=C(N)Sc1ccccc1N)c1cccc(C(O)c2ccncc2)c1 (configuration not stated) [MEK Inhibitor I] | 77.2 | 86.8 | 98.7 (inactive) | 176 (active) |
